# LMNA splice mod: qHTS Assay for Modulators of Lamin A Splicing. HeLa LMNA splicing GFP/RFP minigene ratio, 48 h. Potency, µM (top dose mostly 46.1 µM), inactives show at the top dose ratio change, negative = inhibition, hits mostly inhibitors. 200,000 compounds, 0.01% hits; active = well fitted inhibition curve with a large enough effect in the signal ratio, with a control signal flat, not every such curve was filed as active; inconclusive = small, poorly fitted or top-dose-only effect, or effect the other way, or a change in a side signal; the % refers to the signal ratio; note: potency is the fitted concentration of half-maximal effect; % is set by controls: 0 for no effect and ±100 for the full control effect
#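 S3 HeLa stable clones carrying a lamin A-EGFP splicing minigene plus DsRed2 were seeded at 600 cells/well in Opti-MEM with 2% FBS, pin-dosed and incubated 48 h at 37°C. Acumen cytometry (488 nm) gave the GFP/RFP total-intensity ratio.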
# KDM4E inh: qHTS Assay for Inhibitors of Human Jumonji Domain Containing 2E (JMJD2E). Lysine-specific demethylase 4E (Homo sapiens), B2RXH2. JMJD2E catalytic domain, FDH-coupled NADH fluorescence (FDH is formaldehyde dehydrogenase). 230,000 compounds, 1.6% hits. Potency, µM (series often up to 57.1 µM), for inactives: at the highest dose activity change, negative = inhibition, usual class: inhibitors; active = well fitted inhibition curve with a large enough effect, not every such curve was filed as active; inconclusive = small, poorly fitted or top-dose-only effect, or another doubt; inactive = no such curve, though single readings can be large or run the other way;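 note: potency is the fitted concentration of half-maximal effect; 0% = wells with enzyme and -100% = buffer wells without enzyme; nearly all actives have a fitted effect of over 50% in size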
# Target sequence (B2RXH2 1-337 limits assumed): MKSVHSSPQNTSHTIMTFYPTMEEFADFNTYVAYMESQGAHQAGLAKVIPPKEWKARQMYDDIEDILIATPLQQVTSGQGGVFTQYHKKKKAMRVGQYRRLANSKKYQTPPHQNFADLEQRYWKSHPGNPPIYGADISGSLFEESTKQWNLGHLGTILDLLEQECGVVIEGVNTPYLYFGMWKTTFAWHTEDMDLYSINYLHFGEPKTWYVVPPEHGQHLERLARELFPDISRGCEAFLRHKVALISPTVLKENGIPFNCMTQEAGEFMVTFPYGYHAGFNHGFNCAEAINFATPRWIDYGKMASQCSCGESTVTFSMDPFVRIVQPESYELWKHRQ
# Tau fluor cs: Counterscreen qHTS for Inhibitors of Tau Fibril Formation, Fluorescence Polarization | tau K18 P301L Alexa594 fluorescence, heparin fibrillization | Potency, µM (titrated, usually from 57.7 µM), for inactives: at the top dose activity change, negative = decrease | 280,000 compounds, 0.93% hits; note: potency is the fitted concentration of half-maximal effect; % is set by controls: 0 for no effect and ±100 for the full control effect; nearly all actives have a fitted effect of over 55% in size
#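 Human K18 P301L tau (15 uM unlabeled plus 0.24 uM Alexa 594-labeled, final) in 100 mM sodium acetate pH 7 was mixed with compound and 20 uM heparin and incubated 6 hr at 37 C.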
# CBFb RUNX1 block: qHTS Assay for Compounds Blocking the Interaction Between CBF-beta and RUNX1 for the Treatment of Acute Myeloid Leukemia | Runt-related transcription factor 1 (Homo sapiens) + Core-binding factor subunit beta … | AlphaScreen CBFb-His/RUNX1-biotin binding, biochemical | Potency, µM (top dose mostly 59.8 µM), without a hit: top-dose activity, negative = inhibition, usual class: inhibitors | 230,000 tested, under 10 active | AID 1477, 2009; note: % of control where 0% means no effect
#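 Proteins preincubated together for 20 min at RT before compound addition; 15 min later, nickel and streptavidin beads were added and left 90 min prior to AlphaScreen measurement.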
# Tau ThT inhib: qHTS for Inhibitors of Tau Fibril Formation, Thioflavin T Binding | recombinant tau K18 P301L (four-repeat tau fragment), heparin-induced fibrillization, ThT fluorescence | Potency, µM (doses to about 57.4 µM), inactives show top-dose activity, negative = inhibition, most hits filed as inhibitors | 270,000 compounds, 2.1% hits | Microtubule-associated protein tau (Homo sapiens), P10636; note: potency is the fitted concentration of half-maximal effect; % is set by controls: 0 for no effect and ±100 for the full control effect; nearly all actives have a fitted effect of over 55% in size
# Target sequence (P10636 561-689 P618L limits assumed): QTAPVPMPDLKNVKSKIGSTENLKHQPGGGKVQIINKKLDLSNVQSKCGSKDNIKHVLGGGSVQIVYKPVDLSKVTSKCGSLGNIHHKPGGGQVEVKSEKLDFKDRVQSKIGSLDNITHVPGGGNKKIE
#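 Aggregation was driven by heparin (20 uM final) acting on recombinant tau […] bearing P301L in 100 mM sodium acetate pH 7; fibrils were detected with Thioflavin T.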
# Tau fibril FP: qHTS for Inhibitors of Tau Fibril Formation, Fluorescence Polarization | 280,000 compounds, 0.39% hits | Microtubule-associated protein tau (Homo sapiens), P10636 | K18 P301L tau heparin fibrillization, Alexa594 FP, 6 h | Potency, µM (highest dose often 57.7 µM), inactives show top-dose activity, negative = inhibition, most hits filed as inhibitors; note: potency is the fitted concentration of half-maximal effect; % is set by controls: 0 for no effect and ±100 for the full control effect; nearly all actives have a fitted effect of over 55% in size
#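 Quantitative HTS format: compounds meet 15 uM recombinant K18 P301L tau and Alexa 594-tau tracer in 100 mM sodium acetate pH 7; 20 uM heparin triggers fibrillization at 37 C over 6 hr; FP gives the signal.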
# An asterisk follows results filed as active; u = inconclusive; x = no result given; ! = repeats disagree; [ ] = remark or other dose. This is a sample that favours compounds with a hit; in the whole collection about 3.2% have one here. Unless noted, calls come from the whole dose curve; as a rule, active = well fitted curve in the direction sought with a large enough effect; inconclusive = small, poorly fitted or top-dose-only effect, or another doubt; inactive = no such curve, though single readings can be large; an effect the other way counts as inactive or inconclusive.
SMILES,LMNA splice mod,KDM4E inh,Tau fluor cs,CBFb RUNX1 block,Tau ThT inhib,Tau fibril FP
O=C(c1cccs1)N(Cc1cccnc1)c1nc2ccc(F)cc2s1,-4.9%[46 µM],x,u,x,-17.2%,-14.8%
CCOC(=O)c1c(C)[nH]c(N=Nc2ccccc2)c1C,-2.3%,-4.4%,u,u,7.94µM*,u
CC1(OC(=O)CCc2ccccc2)C(=O)C=C2C=C(c3ccc(C#N)cc3)N(c3ccccc3)C=C2C1=O (centres undefined),-6.4%[9.22 µM],11.2µM*,-0.5%[11.6 µM],u,12.6µM*!,u
C/C(=N\Nc1nc2c(s1)CCCC2)c1ccc(Cl)cc1,u,-23.0%,25.1µM*[quencher],-16.3%,14.1µM*,-12.0%
Cc1cccc(NC(=O)CSc2ncc(-c3ccc(Br)cc3)[nH]2)c1,x,x,u,x,-3.6%,u
O=C1/C(=C\c2cccnc2)SC(=S)N1c1ccc(F)cc1,-11.5%[46 µM],-9.5%,6.3%,-1.5%,-9.4%,-0.1%
COc1ccc(OC)c(NC(=O)c2nc(S(=O)(=O)Cc3ccc(F)cc3)ncc2Cl)c1,x,x,u,x,12.6µM*,0.6%
CCOC(=O)c1ccc(COC(=O)c2ccc3c(c2)-c2ccccc2C3=O)cc1,6.9%,6.4%,-25.1%,5.3%,u,1.8%
Nc1c(C(=O)c2ccc(Br)s2)oc2ccccc12,-6.1%,-6.3%,u,27.9%,10µM*,12.9%
S=C(Nc1cccnc1)Nc1cccc2cnccc12,-2.6%[46 µM],14.1µM*,-19.4%,-1.5%,12.6µM*,u
CC(=O)Nc1scc(C)c1-c1nc2ccccc2s1,x,-2.4%,-22.9%,8.9%,u,-11.0%
COc1ccccc1CNc1ccc(-c2nc(-c3ccccn3)no2)cc1[N+](=O)[O-],x,x,0.4%,x,-0.2%,-3.7%
COc1cc(Cl)c(NC(=O)CN(C)S(=O)(=O)c2ccc3c(c2)CCCC(=O)N3)c(OC)c1,u,x,-20.6%,x,-9.3%,-0.2%
CC12CCC(C(=O)N(CSC(=S)N/N=C\c3ccccc3O)C1=O)C2(C)C (centres undefined),-19.0%,2.4%,2.6%,7.9%,10.5%,5.2%
Cc1cccc(NC(=O)CN2C(=O)C(c3ccccc3)=NC23CCC(C)CC3)c1 (centres undefined),x,x,-22.7%,x,-6.1%,u
O=C(N/N=C/c1cc2c3c(c1O)CCCN3CCC2)c1ccccc1O,u,31.6µM*,11.2µM*[quencher],x,12.6µM*,-5.2%
ClCCl,x,x,x,-3.8%[21.7 µM],x,x
CC1=NN(C(N)=S)C(=O)C1N=Nc1c(C)cc(C)cc1C (centres undefined),u,4.8%,-21.5%,-10.3%,4.47µM*,2.9%
COC(=O)c1ccc(COc2ccc(/C=N/Nc3cccc(C(=O)O)c3)cc2)cc1,x,-28.9%,u,-16.2%,15.8µM*,-3.3%
CCOC(=O)c1c(N)sc2c1CCSC2,1.9%,u,u,-5.2%,25.1µM*,-13.6%
COc1ccc(NC(=O)c2cc3c(Cl)nc4ccccc4c3s2)cc1OC,1.3%,14.4%,4.47µM*[quencher],9.9%,u,6.6%
CC(=O)c1ccc(O)c(CSc2nncn2C)c1,x,u,8.2%,4.3%,3.7%,4.1%
O=c1c(N2CCCCC2)csc2ccc(F)cc12,-1.2%[46 µM],x,-4.6%,x,u,-2.6%
CCOC(=O)C1=C(C)c2ccccc2N(C(=O)OC)C1(C)C(=O)OCC (centres undefined),x,x,-11.3%[81.3 µM],-7.1%[89.1 µM],u,-0.1%[81.3 µM]
C[C@](N)(Cc1ccc(O)cc1)C(=O)O,u,-2.0%,1.0%,-15.4%,-1.4%,11.7%
SMILES,LMNA splice mod,KDM4E inh,Tau fluor cs,CBFb RUNX1 block,Tau ThT inhib,Tau fibril FP
CCn1nc(-c2ccccc2)c(-c2ccccc2)c(C(=O)Nc2ccccc2C(N)=O)c1=O,x,x,-2.8%,x,7.5%,0.8%
Cc1ccccc1N=Nc1c(C)[nH]n(C(N)=S)c1=O,-16.7%,1.1%,-18.1%,-23.7%,14.1µM*,8.4%
CCn1c(CSc2nc3ccccc3s2)nnc1SCC(=O)c1ccc(O)c(O)c1,u,14.1µM*,u,-26.1%,u,-2.9%
Cc1cc(C)cc(NC(=O)CN(C)S(=O)(=O)c2ccc3c(c2)CCC(=O)N3)c1,x,x,-2.8%,x,5.6%,-10.3%
CCOc1ccc(-c2cn3c(n2)sc2cc(C(=O)NCCC4=CCCCC4)ccc23)cc1,8.8%[46 µM],x,-5.7%,x,4.7%,-12.1%
COC(=O)C(N)CS (centres undefined),x,-1.7%,-25.5%,u,17.8µM*,u
CCOC(=O)C1CCCN(S(=O)(=O)c2ccc3[nH]c(=O)ccc3c2)C1 (centres undefined),6.8%[46 µM],x,-9.8%,x,-2.5%,-14.6%
COc1cc(C(=O)O[C@H]2C/C(C)=C/CC/C(C)=C/[C@@H](O)C2C(C)C)ccc1O (some centres undefined),x,x,x,22.5%,x,x
C#C[C@]1(O)CC[C@H]2[C@H]3CCc4cc(O)ccc4[C@@H]3CC[C@@]21C,x,x,x,-17.0%,x,x
O=C1NN(c2ccccc2)C(=O)/C1=C\c1ccc(-c2cc([N+](=O)[O-])ccc2O)o1,u,u,7.94µM*[quencher],x,3.55µM*,u
COc1ccc(-n2cc(-c3ccccc3)c3c(NC4CCCCC4)ncnc32)cc1,-5.4%[46 µM],x,-11.4%,x,-12.2%,-3.0%
NC(=O)C1CCN(C2=C(NS(=O)(=O)c3ccc(Cl)cc3)C(=O)c3ccccc3C2=O)CC1,x,-25.5%,u,-18.1%,15.8µM*,u
CCOC(=O)c1c(N)sc(=S)c2c1CCC2,-3.1%,u,u,u,25.1µM*,u
CCC(=O)Nc1ccc(C)cc1-c1nc2ccccc2n(CC(=O)c2ccc(C)cc2)c1=O,x,x,-0.2%,x,1.1%,-5.3%
CC#CCN1c2ccccc2[C@]23C[C@@H](C(=O)OC)N(C(=O)c4cccs4)C2=NC(C(=O)OC)=C(C(=O)OC)[C@H]13,5.4%[9.22 µM],9.1%[11.4 µM],-8.1%[11.6 µM],5.8%[13.1 µM],-5.0%[11.5 µM],2.0%[11.6 µM]
COc1cccc(-n2c(N)c(-c3nc4ccccc4[nH]3)sc2=S)c1,x,-1.6%,15.8µM*[quencher],-19.0%,7.94µM*,13.1%
CCCN1C(=O)/C(=C2\SC(N3CCCCC3)=NC2=O)c2ccccc21,13.5%,2.0%,u,-19.6%,15.8µM*,2.5%
CCOC(=O)/C(=C\c1cccc(O)c1)c1nc2sc(C)c(C)c2c(=O)[nH]1,u,-4.3%,-16.2%,1.3%,20µM*,u
COc1ccc(N=Nc2c(C)[nH][nH]c2=O)cc1,x,-2.2%,-11.6%,0.3%,8.91µM*,1.6%

# From PubChem
